Measured values as given in PubChem BioAssay (EPA / NIEHS).
Inconclusive results are not listed. Some structures have more than one record in an assay (separate samples or runs), and their calls can disagree. Calls of active or inactive are those of the source. How the source made its calls, unless noted: active means hit-call score of the fitted dose curve at least 0.9, where 1 is the maximum; inconclusive means response in the unintended direction; inactive means score below 0.9.

Assays:
[1] = biological target: Retinoic acid receptor alpha (Homo sapiens) (UniProt P10276); test: ATG_DR5_RAR_CIS: Attagene CIS-FACTORIAL HepG2 Assay for human Retinoic Acid Receptor Alpha (RARE), DR5 submotif (AID 2282934; active means hit-call score of the fitted dose curve at least 0.9, where 1 is the maximum; inactive means score below 0.9); settings: HepG2 Attagene cis-factorial RARE DR5 reporter, mRNA; actives raise or lower the signal
Procedure, shortened: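 HepG2 cells transiently transfected with multiplexed reporter units under cis (DR5 RARE) promoters, so endogenous transcription factor activity is measured. After 24 h compound exposure, reporter mRNA is quantified by RT-PCR with fluorescent labelling and capillary electrophoresis; bidirectional fitting versus DMSO.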

[2] = biological target: Bile acid receptor (Homo sapiens) (UniProt Q96RI1); test: ATG_IR1_CIS: Attagene CIS-FACTORIAL HepG2 Assay for human Nuclear Receptor Subfamily 1 Group H Member 4 (NR1H4), IR1 submotif (AID 2282946; active means hit-call score of the fitted dose curve at least 0.9, where 1 is the maximum; inactive means score below 0.9); settings: IR1 reporter transcription, actives raise or lower the signal
Procedure, shortened: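 Transient MRTU transfection, HepG2; 24 h dosing; RNA → RT-PCR → 6-FAM primer extension → HpaI digest → capillary electrophoresis fluorescence. Gain/loss of signal fitted relative to DMSO.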

[3] = ATG_PPRE_CIS: Attagene CIS-FACTORIAL HepG2 Assay for human Peroxisome Proliferator-activated Response Element (PPRE) (AID 2282958; active means hit-call score of the fitted dose curve at least 0.9, where 1 is the maximum; inactive means score below 0.9); settings: HepG2 PPRE cis-element reporter, Attagene transcription factor profiling; actives raise or lower the signal
Procedure, shortened: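 Cells are first transfected transiently with the multiplexed reporter library, then dosed for 24 h. Total RNA is reverse-transcribed, amplified, fluorescently end-labeled and HpaI-cut before capillary electrophoresis; activity is fitted bidirectionally against DMSO controls.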

[4] = ATG_M_19_TRANS: Attagene TRANS-FACTORIAL HepG2 Assay for M19 Transcription Factor (Internal Marker) (AID 2282974); settings: HepG2 Attagene TRANS-FACTORIAL M19 internal marker reporter
Procedure, shortened: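 Cells: human HepG2, transiently transfected with multiplexed reporter transcription units. Exposure: 24 h. Detection: RT-PCR of reporter mRNA with capillary electrophoresis. Analysis: gain-of-signal vs DMSO.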

[5] = biological target: Oxysterols receptor LXR-alpha (Homo sapiens) (UniProt Q13133); test: ATG_LXRa_TRANS: Attagene TRANS-FACTORIAL HepG2 Assay for human Liver X Receptor alpha (LXRa) (AID 2282980); settings: HepG2 Attagene TRANS reporter, LXRa transactivation
Procedure, shortened: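 Chemical-induced reporter mRNA measured by RT-PCR with fluorescent labelling and capillary electrophoresis after 24 h dosing of transiently transfected HepG2 cells expressing exogenous NR-Gal4 chimeras; increases scored against DMSO baseline.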

[6] = biological target: Oxysterols receptor LXR-beta (Homo sapiens) (UniProt P55055); test: ATG_LXRb_TRANS: Attagene TRANS-FACTORIAL HepG2 Assay for human Liver X Receptor beta (LXRb) (AID 2282981); settings: HepG2 Attagene TRANS GAL4-LXRb reporter, mRNA
Procedure, shortened: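 In this TRANS format, exogenous chimeric NR-Gal4 protein activity, not endogenous factors, drives reporter expression in transfected human HepG2 cells. Exposure lasted 24 h; reporter mRNA was read by fluorescent capillary electrophoresis.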

[7] = biological target: Cellular tumor antigen p53 (Homo sapiens) (UniProt P04637); test: ATG_p53_CIS: Attagene CIS-FACTORIAL HepG2 Assay for human p53 Transcription Factor (AID 2282994; active means hit-call score of the fitted dose curve at least 0.9, where 1 is the maximum; inactive means score below 0.9); settings: HepG2 p53 cis-element reporter, Attagene mRNA; actives raise or lower the signal
Procedure, shortened: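 HepG2 cells transiently transfected with cis-regulated multiple reporter transcription units, dosed 24 h. Reporter mRNA measured by RT-PCR, 6-FAM primer extension, HpaI digestion and capillary electrophoresis; bidirectional fit relative to DMSO.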

[8] = biological target: human Peroxisome Proliferator-activated Receptor delta (PPARd), PPARD (gene 5467) (UniProt Q03181); test: ATG_PPARd_TRANS: Attagene TRANS-FACTORIAL HepG2 Assay for human Peroxisome Proliferator-activated Receptor delta (PPARd) (AID 2283002)
Procedure, shortened: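 HepG2 cells transiently transfected with multiplexed GAL4-UAS reporter units and exogenous chimeric NR-Gal4 proteins; 24 h compound exposure. Reporter mRNA measured by RT-PCR, 6-FAM labelling, HpaI digestion and capillary electrophoresis; gain of signal versus DMSO.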

[9] = biological target: human Vitamin D Receptor (VDR), VDR (gene 7421) (UniProt P11473); test: ATG_VDR_TRANS: Attagene TRANS-FACTORIAL HepG2 Assay for human Vitamin D Receptor (VDR) (AID 2283022)
Procedure, shortened: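 Transactivation by an exogenous VDR-Gal4 chimera in transiently transfected HepG2 cells was measured as reporter transcript level 24 hours after chemical treatment. RT-PCR products were analysed by capillary electrophoresis and fitted in the positive direction relative to DMSO.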

[10] = TOX21_p53_BLA_p2_viability: Viability Assessment in the Tox21 HCT-116 p53 Agonism Beta-lactamase Assay, Phase 2 (AID 2283591);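 further: compound exposure lasted 16 h at 37 °C; actives lower the ATP signal meaning cytotoxicity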
Procedure, shortened: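 HCT-116 p53-bla cells (4000/well) rested 5 h at 37C, then received compounds in DMSO (217-fold dilution) for 16 h at 37C, 5% CO2. After the CCF4 read, CellTiter-Glo was added; ATP luminescence was read after 30 min at room temperature.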

[11] = TOX21_p53_BLA_p4_viability: Viability Assessment in the Tox21 HCT-116 p53 Agonism Beta-lactamase Assay, Phase 4 (AID 2283597);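 further: hits lower the luminescence signal meaning cytotoxicity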
Procedure, shortened: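 Following a 16 h exposure at 37C, the treated HCT116 wells were first read for the FRET ratio. They were then lysed with CellTiter-Glo, and ATP luminescence was recorded after 30 min at room temperature.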

[12] = CCTE_Harrill_HTTr_Viability_MCF7: CCTE's 6-hour Cell Viability Assessment for the High-Throughput Transcriptomics (HTTr) Platform, in MCF-7 cells cultured in DMEM + 10% fetal bovine serum, Harrill Lab (AID 2284010; active means hit-call score of the fitted dose curve at least 0.9, where 1 is the maximum; inactive means score below 0.9)
Procedure, shortened: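 MCF-7 cells in DMEM + 10% FBS, 384-well, exposed 6 h to an eight-point dilution series. Membrane integrity scored by high-content imaging of propidium iodide exclusion; bidirectional fit versus DMSO.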

[13] = biological target: Nuclear receptor subfamily 1 group I member 3 (Homo sapiens) (UniProt Q14994); test: ATG_CAR_TRANS: Attagene TRANS-FACTORIAL HepG2 Assay for human Constitutive Androstane Receptor (CAR) (AID 2282969); settings: HepG2 Attagene TRANS-FACTORIAL CAR reporter;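 further: activators raise reporter mRNA above DMSO so AC50 marks induction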
Procedure, shortened: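 HepG2 cells transiently transfected with multiplexed GAL4-UAS reporter units expressing chimeric NR-Gal4 proteins; compound exposure 24 h. Reporter mRNA measured by RT-PCR, 6-FAM labelling, HpaI digestion and capillary electrophoresis; gain-of-signal fitted against DMSO baseline.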

[14] = biological target: human RAR-related Orphan Receptor gamma (RORg), RORC (gene 6097) (UniProt P51449); test: ATG_RORg_TRANS: Attagene TRANS-FACTORIAL HepG2 Assay for human RAR-related Orphan Receptor gamma (RORg) (AID 2283011)
Procedure, shortened: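 Reporter transcripts from a transfected RORg-GAL4 chimera in HepG2 cells were quantified 24 h after dosing by RT-PCR, 6-FAM labelling, HpaI digestion and capillary electrophoresis; increases over DMSO baseline were fitted.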

[15] = ACEA_ER_AUC_viability: ACEA Biosciences xCELLigence Real-Time Cell Analysis on Estrogen Receptor Agonism for Viability (AID 2283782);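 further: continuous compound exposure with impedance area under curve over 80 h; hit means loss of impedance signal meaning reduced cell growth or viability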
Procedure, shortened: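 T-47D human breast cells in phenol red-free RPMI1640 with 10% charcoal-stripped FBS were dosed with an 8-point 1:4 dilution series from 100 uM top final concentration, in duplicate. Impedance-based growth was followed for 80 h; AUC analysed versus DMSO.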

[16] = ATG_GAL4_TRANS: Attagene TRANS-FACTORIAL HepG2 Assay for GAL4 (Internal Marker) (AID 2282976); settings: HepG2 Attagene TRANS GAL4 internal marker reporter
Procedure, shortened: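 In transfected human HepG2 liver cells dosed 24 h, GAL4 reporter mRNA serves as a baseline marker. Detection by RT-PCR with fluorescent capillary electrophoresis, activity fitted upward relative to DMSO.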

[17] = ATG_XTT_Cytotoxicity: Cytotoxicity Assessment in the Attagene TRANS-FACTORIAL HepG2 Assay (AID 2283584)
Procedure, shortened: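 Viability endpoint from XTT after 24 h chemical exposure of reporter-transfected human HepG2 liver cells; signal loss fitted relative to DMSO negative control.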

[18] = TOX21_p53_BLA_p3_viability: Viability Assessment in the Tox21 HCT-116 p53 Agonism Beta-lactamase Assay, Phase 3 (AID 2283593);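 further: cells exposed to compound for 16 h before reading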
Procedure, shortened: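 HCT-116 cells (4000/well) rested 5 h at 37C, then got DMSO compounds by pin tool (217-fold dilution) for 16 h at 37C, 5% CO2. After the bla read, CellTiter-Glo was added and luminescence read at 30 min, room temperature.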

[19] = biological target: Glucocorticoid receptor (Homo sapiens) (UniProt P04150); test: ATG_GR_TRANS: Attagene TRANS-FACTORIAL HepG2 Assay for human Glucocorticoid Receptor (GR) (AID 2282978); settings: HepG2 Attagene TRANS GR reporter, mRNA transcription;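 further: activators score as hits since higher reporter transcript over DMSO is fitted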
Procedure, shortened: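 In this trans-factorial format, exogenous NR-GAL4 chimeric proteins in transfected HepG2 cells regulate GAL4-UAS reporter transcription. After 24 h treatment, reporter mRNA induction relative to DMSO is read by RT-PCR and capillary electrophoresis.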

[20] = biological target: human RAR-related Orphan Receptor beta (RORb), RORB (gene 6096) (UniProt Q92753); test: ATG_RORb_TRANS: Attagene TRANS-FACTORIAL HepG2 Assay for human RAR-related Orphan Receptor beta (RORb) (AID 2283010);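 on AC50: potency for increased reporter mRNA meaning activation of RORb-Gal4 chimera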
Procedure, shortened: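 HepG2 cells transiently transfected with GAL4-UAS reporter units expressing chimeric NR-Gal4 protein; reporter mRNA measured 24 h after dosing by RT-PCR, 6-FAM labelling and capillary electrophoresis. Gain-of-signal fitted relative to DMSO baseline.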

Measured: AC50

Sequence of Bile acid receptor (Homo sapiens) (Q96RI1 whole entry, looked up): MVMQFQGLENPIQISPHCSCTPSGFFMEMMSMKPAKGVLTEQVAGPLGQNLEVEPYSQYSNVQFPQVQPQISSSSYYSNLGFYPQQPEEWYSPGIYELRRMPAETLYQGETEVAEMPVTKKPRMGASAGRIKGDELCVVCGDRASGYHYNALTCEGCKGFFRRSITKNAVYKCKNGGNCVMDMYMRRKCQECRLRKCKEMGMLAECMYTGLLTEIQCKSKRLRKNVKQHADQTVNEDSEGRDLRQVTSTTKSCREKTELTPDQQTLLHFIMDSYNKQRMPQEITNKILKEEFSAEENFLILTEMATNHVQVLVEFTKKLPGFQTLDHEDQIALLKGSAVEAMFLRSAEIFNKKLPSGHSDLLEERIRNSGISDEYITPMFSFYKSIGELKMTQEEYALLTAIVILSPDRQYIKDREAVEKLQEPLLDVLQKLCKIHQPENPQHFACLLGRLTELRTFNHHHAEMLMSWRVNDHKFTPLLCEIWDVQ
Sequence of Oxysterols receptor LXR-beta (Homo sapiens) (P55055 whole entry, looked up, the tested form may be a part): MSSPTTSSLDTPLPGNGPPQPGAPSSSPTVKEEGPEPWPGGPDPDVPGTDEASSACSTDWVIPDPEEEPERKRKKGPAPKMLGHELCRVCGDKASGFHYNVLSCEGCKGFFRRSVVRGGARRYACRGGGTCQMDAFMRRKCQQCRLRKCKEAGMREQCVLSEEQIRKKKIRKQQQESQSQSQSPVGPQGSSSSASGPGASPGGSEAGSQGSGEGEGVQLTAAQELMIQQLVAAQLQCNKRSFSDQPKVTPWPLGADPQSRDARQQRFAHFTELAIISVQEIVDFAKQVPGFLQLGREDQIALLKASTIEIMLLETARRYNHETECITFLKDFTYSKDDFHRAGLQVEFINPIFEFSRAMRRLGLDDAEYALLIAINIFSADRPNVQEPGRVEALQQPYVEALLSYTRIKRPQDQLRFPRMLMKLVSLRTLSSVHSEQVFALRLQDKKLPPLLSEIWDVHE
Sequence of human RAR-related Orphan Receptor gamma (RORg), RORC (gene 6097) (P51449 whole entry, looked up, the tested form may be a part): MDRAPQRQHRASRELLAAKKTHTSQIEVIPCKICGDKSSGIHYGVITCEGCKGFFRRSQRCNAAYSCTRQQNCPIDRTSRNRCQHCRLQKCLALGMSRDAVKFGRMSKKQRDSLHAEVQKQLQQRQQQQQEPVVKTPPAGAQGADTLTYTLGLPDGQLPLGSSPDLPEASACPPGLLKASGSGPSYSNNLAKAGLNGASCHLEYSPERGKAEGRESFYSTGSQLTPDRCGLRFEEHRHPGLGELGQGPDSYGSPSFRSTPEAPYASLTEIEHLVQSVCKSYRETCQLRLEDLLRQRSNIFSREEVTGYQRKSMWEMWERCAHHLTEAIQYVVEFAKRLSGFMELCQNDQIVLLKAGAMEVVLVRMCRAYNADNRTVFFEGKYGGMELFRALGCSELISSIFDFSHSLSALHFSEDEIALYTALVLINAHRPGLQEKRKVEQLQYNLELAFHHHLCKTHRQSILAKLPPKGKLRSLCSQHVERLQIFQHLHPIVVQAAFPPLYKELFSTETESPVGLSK
Sequence of human Vitamin D Receptor (VDR), VDR (gene 7421) (P11473 whole entry, looked up, the tested form may be a part): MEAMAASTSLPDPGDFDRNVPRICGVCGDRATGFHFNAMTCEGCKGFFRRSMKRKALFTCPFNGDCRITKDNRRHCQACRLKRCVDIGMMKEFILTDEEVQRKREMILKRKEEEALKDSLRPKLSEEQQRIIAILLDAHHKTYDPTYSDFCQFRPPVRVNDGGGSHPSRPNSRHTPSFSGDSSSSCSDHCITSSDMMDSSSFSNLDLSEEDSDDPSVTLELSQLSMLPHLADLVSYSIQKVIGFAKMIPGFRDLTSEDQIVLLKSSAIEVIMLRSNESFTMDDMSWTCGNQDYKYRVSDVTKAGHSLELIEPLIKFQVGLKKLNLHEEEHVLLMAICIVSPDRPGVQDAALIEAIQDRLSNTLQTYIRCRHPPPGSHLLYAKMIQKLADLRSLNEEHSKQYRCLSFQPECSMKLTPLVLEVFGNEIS
Sequence of human Peroxisome Proliferator-activated Receptor delta (PPARd), PPARD (gene 5467) (Q03181 whole entry, looked up, the tested form may be a part): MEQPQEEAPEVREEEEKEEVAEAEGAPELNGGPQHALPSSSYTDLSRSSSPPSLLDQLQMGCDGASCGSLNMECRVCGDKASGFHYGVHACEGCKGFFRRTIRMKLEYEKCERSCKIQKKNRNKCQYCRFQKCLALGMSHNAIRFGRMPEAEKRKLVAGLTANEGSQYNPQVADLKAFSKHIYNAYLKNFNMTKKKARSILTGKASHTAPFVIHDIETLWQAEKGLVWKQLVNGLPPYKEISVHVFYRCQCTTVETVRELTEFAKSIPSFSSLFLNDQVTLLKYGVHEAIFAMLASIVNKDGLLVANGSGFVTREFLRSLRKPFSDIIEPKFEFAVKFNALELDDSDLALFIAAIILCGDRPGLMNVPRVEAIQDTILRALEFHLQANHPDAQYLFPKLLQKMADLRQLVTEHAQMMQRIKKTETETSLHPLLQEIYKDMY
Sequence of human RAR-related Orphan Receptor beta (RORb), RORB (gene 6096) (Q92753 whole entry, looked up, the tested form may be a part): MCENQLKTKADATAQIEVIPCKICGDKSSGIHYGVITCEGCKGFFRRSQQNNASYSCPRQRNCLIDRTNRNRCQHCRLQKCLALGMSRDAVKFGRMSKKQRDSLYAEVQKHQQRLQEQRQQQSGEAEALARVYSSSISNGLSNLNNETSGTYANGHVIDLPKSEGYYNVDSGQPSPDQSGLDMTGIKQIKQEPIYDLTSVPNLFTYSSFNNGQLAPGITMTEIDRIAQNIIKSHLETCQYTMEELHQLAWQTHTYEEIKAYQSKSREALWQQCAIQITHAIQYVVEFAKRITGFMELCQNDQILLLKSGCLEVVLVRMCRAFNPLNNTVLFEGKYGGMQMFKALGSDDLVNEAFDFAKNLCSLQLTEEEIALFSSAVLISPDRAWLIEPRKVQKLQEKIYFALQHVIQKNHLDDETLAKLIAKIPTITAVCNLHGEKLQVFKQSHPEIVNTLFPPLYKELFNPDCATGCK
Sequence of Nuclear receptor subfamily 1 group I member 3 (Homo sapiens) (Q14994 whole entry, looked up, the tested form may be a part): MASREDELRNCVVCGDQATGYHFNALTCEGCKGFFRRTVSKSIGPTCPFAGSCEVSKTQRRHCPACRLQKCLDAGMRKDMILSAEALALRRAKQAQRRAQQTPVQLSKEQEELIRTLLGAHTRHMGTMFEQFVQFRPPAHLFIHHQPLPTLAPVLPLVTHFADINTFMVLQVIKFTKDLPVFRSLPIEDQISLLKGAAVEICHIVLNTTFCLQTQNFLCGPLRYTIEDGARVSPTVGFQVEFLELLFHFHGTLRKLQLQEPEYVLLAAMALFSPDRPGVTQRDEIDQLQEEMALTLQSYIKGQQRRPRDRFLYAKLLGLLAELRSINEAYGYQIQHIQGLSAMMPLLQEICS
Sequence of Oxysterols receptor LXR-alpha (Homo sapiens) (Q13133 whole entry, looked up, the tested form may be a part): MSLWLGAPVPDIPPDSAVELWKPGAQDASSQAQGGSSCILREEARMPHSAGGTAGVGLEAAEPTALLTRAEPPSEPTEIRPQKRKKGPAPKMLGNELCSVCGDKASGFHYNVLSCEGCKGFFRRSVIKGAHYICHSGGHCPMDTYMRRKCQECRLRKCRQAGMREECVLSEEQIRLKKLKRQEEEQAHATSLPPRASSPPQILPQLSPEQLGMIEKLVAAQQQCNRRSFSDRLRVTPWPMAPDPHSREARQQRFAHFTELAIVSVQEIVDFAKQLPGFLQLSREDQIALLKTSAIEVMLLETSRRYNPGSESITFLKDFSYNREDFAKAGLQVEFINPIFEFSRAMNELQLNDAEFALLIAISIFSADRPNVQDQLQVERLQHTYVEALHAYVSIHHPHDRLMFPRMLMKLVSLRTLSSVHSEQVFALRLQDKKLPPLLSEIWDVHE
Sequence of Cellular tumor antigen p53 (Homo sapiens) (P04637 whole entry, looked up): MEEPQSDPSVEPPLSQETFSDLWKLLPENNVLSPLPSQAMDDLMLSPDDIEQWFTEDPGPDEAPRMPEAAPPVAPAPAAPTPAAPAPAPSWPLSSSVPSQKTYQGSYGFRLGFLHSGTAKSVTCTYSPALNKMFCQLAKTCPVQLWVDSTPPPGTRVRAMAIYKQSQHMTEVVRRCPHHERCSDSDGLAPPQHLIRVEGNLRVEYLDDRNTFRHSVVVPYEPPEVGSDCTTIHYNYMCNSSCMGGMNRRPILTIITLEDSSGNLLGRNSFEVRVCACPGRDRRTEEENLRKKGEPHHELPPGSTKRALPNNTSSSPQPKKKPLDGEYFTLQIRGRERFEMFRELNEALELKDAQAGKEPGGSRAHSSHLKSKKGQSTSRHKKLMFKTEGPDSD
Sequence of Glucocorticoid receptor (Homo sapiens) (P04150 whole entry, looked up, the tested form may be a part): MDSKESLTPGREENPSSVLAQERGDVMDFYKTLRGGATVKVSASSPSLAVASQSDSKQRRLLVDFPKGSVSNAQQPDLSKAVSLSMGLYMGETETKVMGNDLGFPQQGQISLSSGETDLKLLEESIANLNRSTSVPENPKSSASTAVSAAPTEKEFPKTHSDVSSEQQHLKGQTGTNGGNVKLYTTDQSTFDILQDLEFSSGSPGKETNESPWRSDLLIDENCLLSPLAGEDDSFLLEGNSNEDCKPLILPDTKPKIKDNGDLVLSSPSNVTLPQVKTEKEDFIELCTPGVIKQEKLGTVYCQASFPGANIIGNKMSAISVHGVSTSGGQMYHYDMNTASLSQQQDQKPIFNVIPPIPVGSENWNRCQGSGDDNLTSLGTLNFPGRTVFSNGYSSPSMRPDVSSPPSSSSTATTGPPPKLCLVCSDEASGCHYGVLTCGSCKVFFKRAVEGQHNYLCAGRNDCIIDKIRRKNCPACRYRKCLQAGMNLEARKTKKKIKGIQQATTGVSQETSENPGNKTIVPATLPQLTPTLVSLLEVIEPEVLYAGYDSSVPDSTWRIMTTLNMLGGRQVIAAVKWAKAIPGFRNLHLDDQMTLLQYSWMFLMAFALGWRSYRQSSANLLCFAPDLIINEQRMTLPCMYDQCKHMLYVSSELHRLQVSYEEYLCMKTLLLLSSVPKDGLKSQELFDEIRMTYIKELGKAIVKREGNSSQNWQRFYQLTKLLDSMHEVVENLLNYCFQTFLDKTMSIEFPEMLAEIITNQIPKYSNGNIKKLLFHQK

O=C(NC(=O)c1c(F)cccc1F)Nc1ccc(Oc2ccc(C(F)(F)F)cc2Cl)cc1F
not listed: [13] | [14] | [15] | [16] | [17] | [18] | [19] | [20]
inactive: all other assays above

COC(C)(C)CCC[C@H](C)C/C=C/C(C)=C/C(=O)OC(C)C
inactive: [1] | [13] | [4] | [5] | [14] | [10] | [11]
active: [7] 157 µM | [15] 79.3 µM

ClCC(Cl)Cl
inactive: [3] | [13] | [16] | [14] | [9] | [17] | [10] | [18]

C=CCO
inactive: [4] | [19] | [7] | [8] | [17] | [18]

C[C@]12CC[C@H](O)C[C@H]1CC[C@@H]1[C@@H]2C[C@@H](O)[C@]2(C)[C@@H](C3=CC(=O)OC3)CC[C@]12O
inactive: [2] | [5] | [6] | [7] | [8] | [14] | [9]
active: [20] 1.29 µM | [15] 1.75 µM

C=CC(=O)OCCCCOC(=O)C=C
active: [2] 65.8 µM | [7] 163 µM | [10] 69.5 µM
inactive: [6] | [8] | [9] | [17]

CC1OC(C)OC(C)O1 (stereo not drawn)
active: [18] 42.6 µM
inactive: [2] | [3] | [4] | [16] | [8] | [20] | [17] | [10] | [18] | [15]

N#CCNCC#N
inactive: [4] | [16] | [8] | [20] | [14] | [9] | [17]

C[C@]12CC[C@H]3[C@@H](CC[C@@]45O[C@@H]4C(O)=C(C#N)C[C@]35C)[C@@H]1CC[C@@H]2O
inactive: [3] | [13] | [5] | [6] | [7] | [8] | [9] | [17] | [10] | [18] | [12]

CC(Cc1ccc(C(C)(C)C)cc1)CN1C[C@@H](C)O[C@@H](C)C1 (stereo partly drawn)
active: [18] 46.1 µM | [15] 89.5 µM
not listed: [1] | [8] | [9] | [14] | [16]
inactive: all other assays above

O=S(=O)(O)O
inactive: [6] | [17] | [12]

CC(C)CCCCCCCOC(=O)c1ccccc1C(=O)OCCCCCCCC(C)C
inactive: [2] | [4] | [16] | [19] | [7] | [20] | [14] | [17] | [12]

COc1ccc(CO)cc1
inactive: [2] | [4] | [16] | [19] | [6] | [7] | [8] | [20] | [14] | [10] | [12]
